# Test results published in PubChem BioAssay AID651598 (Sanford-Burnham Center for Chemical Genomics, 2012).
# Several values for one entry are separate records, joined by “and”; a condition that tells them apart may be missing. Equal entries are not always repeated.
# Target: C-X-C chemokine receptor type 6 (Homo sapiens) (UniProt O00574)
# Assay: APJ beta-arrestin recruitment blockade alongside CXCR6 – cell-based, DiscoveRx, panel, CHO-K1, counter-screen for CXCR6 antagonist project, SAR follow-up (AID 651598)
# Conditions: CHO-K1 PathHunter beta-arrestin luminescence, antagonist mode; run 4, at 80 µM (top of the series)
# Sequence of C-X-C chemokine receptor type 6 (Homo sapiens) (O00574 whole entry, looked up): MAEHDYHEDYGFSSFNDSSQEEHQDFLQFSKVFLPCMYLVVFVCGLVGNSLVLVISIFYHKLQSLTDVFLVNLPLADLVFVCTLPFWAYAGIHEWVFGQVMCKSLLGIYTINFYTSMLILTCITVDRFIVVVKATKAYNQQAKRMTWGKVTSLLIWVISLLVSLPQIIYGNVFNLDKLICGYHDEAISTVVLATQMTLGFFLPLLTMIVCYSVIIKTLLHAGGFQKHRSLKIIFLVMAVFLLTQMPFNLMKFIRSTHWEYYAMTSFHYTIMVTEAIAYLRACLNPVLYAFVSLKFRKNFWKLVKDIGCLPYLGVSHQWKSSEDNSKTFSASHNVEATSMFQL
row,Compound,inhibition
1,COc1cc(C(=O)NC2CC3CCC(C2)N3CC(=O)Nc2ccccc2)cc(OC)c1OC (stereo not drawn),45.8% and 2.45%
2,COc1cc(C(=O)NC2CC3CCCC(C2)N3CC(=O)Nc2ccccc2)cc(OC)c1OC (stereo not drawn),88.8% and 51.2% and 29%
3,COc1cc(C(=O)NC2CCN(CC(=O)Nc3ccccc3)CC2)cc(OC)c1OC,29.6%
